Measurements: PubChem BioAssay AID1159580 (chemical genetic matrix, 2015)
“And” between values parts separate entries of the source, which are not always exact repeats. Equal values may be shown once. Hit rate of the full screen: of about 5,500 compounds, about 2,000 (36%) were called active. Roughly 18% stayed inconclusive and do not appear here. Rule as the data show it: active = normalized growth mostly below about 0.91 (no sharp cut-off); inconclusive = no clear call, values can overlap the other calls; inactive = mostly above about 0.92. The list shows a part of the results. A structure can be active in one record and inactive in another.

Experiment: chemical genetic growth profiling, strain panel (AID 1159580);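 also: tested at 20 µM; growth read once vehicle control cultures reached saturation at 30 °C; 1 = growth at the plate median or of vehicle wells; lower values mean less growth of the strain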
Details: S. cerevisiae deletion strains, growth OD

In the case of `CC(C)COCC(CN(Cc1ccccc1)c1ccccc1)N1CCCC1` (stereo not given), the normalized growth (locus YAL013W, strain DEP1, stronger effect = lower value) is reported as 0.871 (active), the normalized growth (locus YAL021C, strain ccr4, stronger effect = lower value) is reported as 0.962 (inactive) and the normalized growth (locus YAL026C, strain drs2, stronger effect = lower value) is reported as 1.01 (inactive). The normalized growth (locus YAL030W, strain snc1, stronger effect = lower value) was 1.03 (inactive), the normalized growth (locus YAL040C, strain CLN3, stronger effect = lower value) was 1.09 (inactive) and the normalized growth (locus YBL061C, strain skt5, stronger effect = lower value) was 1.04 (inactive). For the same compound, the normalized growth (locus YBR009C, strain hhf1, stronger effect = lower value) was 1 (inactive), the normalized growth (locus YBR021W, strain FUR4, stronger effect = lower value) was 0.594 (active) and the normalized growth (locus YBR023C, strain chs3, stronger effect = lower value) was 1.02 (inactive). The normalized growth (locus YBR171W, strain sec66, stronger effect = lower value) was 1.06 (inactive), the normalized growth (locus YBR229C, strain ROT2, stronger effect = lower value) was 0.953 (inactive) and the normalized growth (locus YBR231C, strain swc5, stronger effect = lower value) was 1.01 (inactive). For the same compound, the normalized growth (locus YBR279W, strain paf1, stronger effect = lower value) was 1.04 (inactive), the normalized growth (locus YCL011C, strain gbp2, stronger effect = lower value) was 1.02 (inactive) and the normalized growth (locus YCL016C, strain dcc1, stronger effect = lower value) was 1.02 (inactive). The normalized growth (locus YCL029C, strain bik1, stronger effect = lower value) was 0.978 (inactive), the normalized growth (locus YCL061C, strain MRC1 (second series), stronger effect = lower value) was 1.01 (inactive) and the normalized growth (locus YCL061C, strain MRC1, stronger effect = lower value) was 1.02 (inactive). For the same compound, the normalized growth (locus YCL069W, strain vba3, stronger effect = lower value) was 1.05 (inactive), the normalized growth (locus YCR088W, strain abp1, stronger effect = lower value) was 1.04 (inactive) and the normalized growth (locus YDL005C, strain med2, stronger effect = lower value) was 1.05 (inactive). The normalized growth (locus YDL035C, strain GPR1, stronger effect = lower value) was 0.864 (inactive), the normalized growth (locus YDL040C, strain nat1, stronger effect = lower value) was 1.02 (inactive) and the normalized growth (locus YDL074C, strain BRE1, stronger effect = lower value) was 0.694 (active). For the same compound, the normalized growth (locus YDL101C, strain DUN1, stronger effect = lower value) was 0.926 (inactive), the normalized growth (locus YDL134C, strain PPH21, stronger effect = lower value) was 0.9 (inactive) and the normalized growth (locus YDL185W, strain tfp1, stronger effect = lower value) was 0.978 (inactive). The normalized growth (locus YDL192W, strain arf1, stronger effect = lower value) was 0.977 (inactive), the normalized growth (locus YDR001C, strain nth1, stronger effect = lower value) was 1.03 (inactive) and the normalized growth (locus YDR069C, strain doa4, stronger effect = lower value) was 1.02 (inactive). The normalized growth (locus YDR101C, strain arx1, stronger effect = lower value) was 0.929 (inactive), the normalized growth (locus YDR137W, strain rgp1, stronger effect = lower value) was 1.1 (inactive) and the normalized growth (locus YDR150W, strain NUM1, stronger effect = lower value) was 0.965 (inactive). For the same compound, the normalized growth (locus YDR159W, strain sac3, stronger effect = lower value) was 1.03 (inactive), the normalized growth (locus YDR162C, strain NBP2, stronger effect = lower value) was 0.802 (active) and the normalized growth (locus YDR195W, strain ref2) was 1.07 (inactive). For the same compound, the normalized growth (locus YDR297W, strain sur2, stronger effect = lower value) was 1.02 (inactive), the normalized growth (locus YDR318W, strain mcm21, stronger effect = lower value) was 0.947 (inactive) and the normalized growth (locus YDR334W, strain swr1, stronger effect = lower value) was 1.03 (inactive). For the same compound, the normalized growth (locus YDR335W, strain msn5, stronger effect = lower value) was 1.06 (inactive), the normalized growth (locus YDR388W, stronger effect = lower value) was 0.814 (active) and the normalized growth (locus YDR392W, strain spt3, stronger effect = lower value) was 0.934 (inactive). The normalized growth (locus YDR502C, strain sam2, stronger effect = lower value) was 0.914 (active), the normalized growth (locus YEL003W, strain gim4, stronger effect = lower value) was 1.04 (inactive) and the normalized growth (locus YEL037C, strain rad23, stronger effect = lower value) was 1.03 (inactive). For the same compound, the normalized growth (locus YEL061C, strain CIN8 (second series), stronger effect = lower value) was 1.03 (inactive), the normalized growth (locus YEL061C, strain CIN8, stronger effect = lower value) was 0.973 (inactive) and the normalized growth (locus YER002W, strain NOP16, stronger effect = lower value) was 1.02 (inactive). The normalized growth (locus YER015W, strain faa2, stronger effect = lower value) was 1.01 (inactive), the normalized growth (locus YER016W, strain bim1, stronger effect = lower value) was 1.02 (inactive) and the normalized growth (locus YER110C, stronger effect = lower value) was 0.96 (inactive). For the same compound, the normalized growth (locus YER111C, strain swi4, stronger effect = lower value) was 1.06 (inactive), the normalized growth (locus YER155C, strain BEM2 (second series), stronger effect = lower value) was 0.884 (inactive) and the normalized growth (locus YER155C, strain BEM2, stronger effect = lower value) was 1.02 (inactive). The normalized growth (locus YER167W, strain BCK2, stronger effect = lower value) was 0.958 (inactive), the normalized growth (locus YFR010W, strain ubp6, stronger effect = lower value) was 0.998 (inactive) and the normalized growth (locus YGL078C, strain dbp3, stronger effect = lower value) was 0.978 (inactive). The normalized growth (locus YGL086W, strain mad1, stronger effect = lower value) was 0.903 (active), the normalized growth (locus YGL167C, strain pmr1, stronger effect = lower value) was 1.04 (inactive) and the normalized growth (locus YGL173C, strain kem1, stronger effect = lower value) was 1.01 (inactive). The normalized growth (locus YGL227W, strain vid30, stronger effect = lower value) was 1.03 (inactive), the normalized growth (locus YGL240W, strain doc1, stronger effect = lower value) was 0.99 (inactive) and the normalized growth (locus YGL248W, strain PDE1, stronger effect = lower value) was 0.849 (active). For the same compound, the normalized growth (locus YGL253W, strain hxk2, stronger effect = lower value) was 1.05 (inactive), the normalized growth (locus YGR078C, strain PAC10, stronger effect = lower value) was 0.786 (active) and 0.987 (inactive) and the normalized growth (locus YGR135W, strain pre9, stronger effect = lower value) was 0.849 (active). For the same compound, the normalized growth (locus YGR229C, strain SMI1, stronger effect = lower value) was 0.434 (active), the normalized growth (locus YGR252W, strain gcn5, stronger effect = lower value) was 0.734 (active) and the normalized growth (locus YHR013C, strain ard1, stronger effect = lower value) was 1.03 (inactive). The normalized growth (locus YHR027C, strain rpn1, stronger effect = lower value) was 1 (inactive), the normalized growth (locus YHR030C, strain SLT2, stronger effect = lower value) was 0.771 (active) and 0.959 (inactive) and the normalized growth (locus YHR079C, strain IRE1 (second series), stronger effect = lower value) was 0.972 (inactive). For the same compound, the normalized growth (locus YHR079C, strain IRE1, stronger effect = lower value) was 0.998 (inactive), the normalized growth (locus YHR094C, strain hxt1, stronger effect = lower value) was 0.987 (inactive) and the normalized growth (locus YHR129C, strain ARP1, stronger effect = lower value) was 0.949 (inactive). The normalized growth (locus YHR142W, strain chs7, stronger effect = lower value) was 1.04 (inactive), the normalized growth (locus YHR200W, strain rpn10, stronger effect = lower value) was 0.975 (inactive) and the normalized growth (locus YIL066C, strain RNR3, stronger effect = lower value) was 0.809 (active). For the same compound, the normalized growth (locus YIL073C, strain SPO22, stronger effect = lower value) was 1.3 (inactive), the normalized growth (locus YIL125W, strain kgd1, stronger effect = lower value) was 0.991 (inactive) and the normalized growth (locus YIR030C, strain dcg1, stronger effect = lower value) was 0.98 (inactive). The normalized growth (locus YJL092W, strain hpr5, stronger effect = lower value) was 1.01 (inactive), the normalized growth (locus YJL095W, strain BCK1 (second series), stronger effect = lower value) was 1 (inactive) and the normalized growth (locus YJL095W, strain BCK1, stronger effect = lower value) was 0.587 (active) and 0.983 (inactive). For the same compound, the normalized growth (locus YJL115W, strain asf1, stronger effect = lower value) was 1.04 (inactive), the normalized growth (locus YJL129C, strain trk1, stronger effect = lower value) was 1.06 (inactive) and the normalized growth (locus YJL134W, strain LCB3, stronger effect = lower value) was 0.988 (inactive). For the same compound, the normalized growth (locus YJL154C, strain vps35, stronger effect = lower value) was 1.04 (inactive), the normalized growth (locus YJL164C, strain tpk1, stronger effect = lower value) was 1.01 (inactive) and the normalized growth (locus YJL166W, strain qcr8, stronger effect = lower value) was 1.01 (inactive). The normalized growth (locus YJL168C, strain set2, stronger effect = lower value) was 0.989 (inactive), the normalized growth (locus YJL187C, strain SWE1 (second series), stronger effect = lower value) was 0.801 (active) and the normalized growth (locus YJL187C, strain SWE1, stronger effect = lower value) was 1.03 (inactive). The normalized growth (locus YJR043C, strain POL32, stronger effect = lower value) was 0.996 (inactive) and the normalized growth (locus YJR066W, strain TOR1, stronger effect = lower value) was 0.948 (inactive).
